Source: PubChem BioAssay (NCI)
The panel holds about 79,000 compounds, 15% with a hit somewhere; the sample as a whole holds those more often. Cut-off read from the data, not from the text of the source: active = growth inhibition above about 70%; inactive = the rest.

Experiments:
[1] = NCI Yeast Anticancer Drug Screen. Data for the rad50 strain (AID 155);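 note: 0% = growth of vehicle-only cultures of the same strain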; settings: S. cerevisiae rad50 strain growth inhibition; at 50.0 µM; hits give high values
Method in brief: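 Readout: growth inhibition relative to vehicle-treated cultures. Compound exposure was carried out in a genetically defined yeast strain deficient in DNA damage repair.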

[2] = NCI Yeast Anticancer Drug Screen. Data for the mec2-1 strain (AID 157); settings: S. cerevisiae mec2-1 strain, at 50.0 µM, hits give high values
Method in brief: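 Test agents were screened against the mec2-1 yeast strain, with defined DNA repair or cell cycle alteration. Growth was scored as inhibition against vehicle-only controls.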

[3] = NCI Yeast Anticancer Drug Screen. Data for the sgs1 mgt1 strain (AID 161);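 note: 0% = growth of cultures given vehicle only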; settings: S. cerevisiae sgs1 mgt1 strain, at 50.0 µM, hits give high values
Method in brief: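 Test agents were incubated with a DNA-repair-mutant yeast strain. Growth was then read and compared against vehicle-treated controls.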

[4] = NCI Yeast Anticancer Drug Screen. Data for the cln2 rad14 strain (AID 165);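 note: 0% = growth equal to vehicle treated cultures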; settings: S. cerevisiae cln2 rad14 strain, at 50.0 µM, hits give high values
Method in brief: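 Growth of compound-exposed yeast (cln2 rad14 genotype) measured and expressed as inhibition relative to vehicle.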

[5] = NCI Yeast Anticancer Drug Screen. Data for the bub3 strain (AID 167); settings: S. cerevisiae bub3 mutant strain, at 50.0 µM, hits give high values
Method in brief: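 Readout: yeast growth inhibition, expressed relative to vehicle-only wells. The test organism is a mutant strain from a panel with lesions in DNA repair or checkpoint genes.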

[6] = NCI Yeast Anticancer Drug Screen. Data for the mlh1 rad18 strain (AID 175); settings: S. cerevisiae mlh1 rad18 strain growth inhibition; at 50.0 µM; hits give high values
Method in brief: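 In this whole-cell yeast screen, a strain with altered DNA damage repair is challenged with compound, and its growth is measured against matched vehicle-treated controls.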

Measured: growth inhibition

CC1(CCC(=O)c2ccc3c(c2)OCO3)OCCO1
inactive: [1] 31.8% | [2] 8.95% | [3] 23.4% | [4] 14% | [5] 24.6% | [6] 26.9%

COc1cc(OC)c(-c2cc(C(=O)O)c3cc4ccccc4cc3n2)c(OC)c1
inactive: [1] 18.2% | [2] 23.2% | [3] 24.1% | [4] 16.7% | [5] 21.6% | [6] 32%

CCCC(=O)N[C@H]1C2C3CC4C5CC(C42)C1(C)C53 (stereo partly specified)
inactive: [1] -5.3% | [2] -17.4% | [3] 3.8% | [4] 10.3% | [5] 7.25% | [6] -17.2%

CCOC(=O)C(SC(Cl)(S(=O)(=O)c1ccccc1)S(=O)(=O)c1ccccc1)C(=O)OCC
inactive: [1] 2.1% | [2] 10.1% | [3] -4.75% | [4] -8.75% | [5] -13% | [6] -14.6%

CCN(CC)CCNc1c2ccc(Cl)cc2nc2c1c(C)nn2C
inactive: [1] -7.05% | [2] 9.15% | [3] 18.9% | [4] 21% | [5] 33.1% | [6] 6.95%

N#CC(C#N)=C/C=C/C=C/c1c(Cl)cccc1Cl
inactive: [1] -6% | [2] 1.8% | [3] 0.95% | [4] -3.25% | [5] -6.8% | [6] -14.4%

CN(C)c1ccccc1N(C)C
inactive: [1] 5.5% | [2] -15.4% | [3] -14.9% | [4] -8.2% | [5] -1.35% | [6] -13%

CCOC(=O)NC(=O)c1cn(CCN2CCN(C(=O)NCCCCCCNC(=O)N3CCN(CCn4cc(C(=O)NC(=O)OCC)c(=O)[nH]c4=O)CC3)CC2)c(=O)[nH]c1=O
inactive: [1] -12.3% | [2] 14.7% | [3] -8.95% | [4] -18.6% | [5] -0.75% | [6] -11.6%

CC1(C)N=C(/C=N/O)C(C)(C)N1O
inactive: [1] 6.65% | [2] 0.55% | [3] 6.15% | [4] 6.3% | [5] -4.95% | [6] -18.7%

CCCCOC(=O)Nc1ccccc1OCC
inactive: [1] 6.7% | [2] -19.8% | [3] -0.35% | [4] -48.4% | [5] -20.5% | [6] -11.2%

COc1cc(NCCCCC2CCCCN2)c2ncccc2c1 (stereo unspecified)
inactive: [1] 15.7% | [2] 2% | [3] 39% | [4] -11.4% | [5] 55.5% | [6] 48.8%

Cc1ccc(/C=N/NS(=O)(=O)c2ccccc2)cc1
inactive: [1] 18.4% | [2] 13.8% | [3] 15.6% | [4] -16.7% | [5] 12.1% | [6] 24.9%

NC(N)=NC(=O)c1ccccc1
inactive: [1] -26.4% | [2] -12.2% | [3] -9.55% | [4] -23.1% | [5] -0.55% | [6] 12.9%

COc1ccc(CCN2C(=O)c3cccc4c(Br)ccc(c34)C2=O)cc1
inactive: [1] 23.8% | [2] 1.3% | [3] 18.6% | [4] 14.5% | [5] 44.6% | [6] 35.9%

Nc1cc(=O)[nH]c(N2CCN(c3ccccc3)CC2)n1
inactive: [1] 1.15% | [2] -4.9% | [3] -14.3% | [4] 6.15% | [5] 6.15% | [6] 12.4%

CCN(CC)CCOC(=O)c1cc(C(C)O)nc2ccccc12 (stereo unspecified)
inactive: [1] 0.6% | [2] 12.3% | [3] -10.5% | [4] 0.55% | [5] 21.6% | [6] -7.1%

Nc1ccc2c(c1)Cc1c-2cc(Cl)c(N)c1Cl
inactive: [1] 8.85% | [2] -0.65% | [3] -18.8% | [4] 6.5% | [5] 13.8% | [6] 6.2%

Cc1ccc(C)c(I)c1
inactive: [1] 7.2% | [2] -3.55% | [3] 6.1% | [4] -9.95% | [5] -2.55% | [6] 14.1%

COC(=O)C(OC)(OC)C(O)c1ccccc1 (stereo unspecified)
inactive: [1] 34.4% | [2] 4.6% | [3] 49% | [4] 4.95% | [5] -9.35% | [6] 6.8%

COC(OC)c1ccccc1CO
inactive: [1] -7.6% | [2] -28.5% | [3] -6.1% | [4] -41.5% | [5] 3.65% | [6] -14.8%

COC(=O)CC(NC(=O)OCc1ccccc1)C(=O)NC(COC(C)=O)C(=O)NCC(=O)OCc1ccccc1 (stereo unspecified)
inactive: [1] 28.4% | [2] 10.4% | [3] 10.3% | [4] 15.6% | [5] 3.2% | [6] 16.4%
